High-throughput results deposited in PubChem BioAssay by National Center for Advancing Translational Sciences (NCATS).
Cycloheximide cs = affects cycloheximide protein synthesis inhibition readout, counter-screen; cell reporter, cycloheximide protein synthesis inhibition counterscreen; max response, %; actives 12% (n = 300,000); in the data active = max response mostly above about 13%, no sharp cut-off; inactive = mostly below about 14%; also: read at 38.3 µM for the half of the compounds with a filed dose
Pf growth 96h = P. falciparum growth inhibition at 96 hour, primary screen for plastid delayed-death inhibitors | P. falciparum luciferase reporter growth, 96 h | Potency, µM (highest dose often 28.7 µM), most hits filed as inhibitors | actives 6.9% (n = 320,000) | AID 504834; active = well fitted inhibition curve with a large enough effect; inconclusive = small, poorly fitted or top-dose-only effect, or another doubt; inactive = no such curve, though single readings can be large or run the other way
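Two-generation exposure (96 h) targets delayed-death phenotype. Reporter parasites carrying integrated firefly luciferase, in red cells at 2% hematocrit and 0.05% parasitemia final, kept at 37 C, 5% CO2; luminescence loss indicates inhibition.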
Pf growth 48h = P. falciparum growth inhibition at 48 hours (one generation). Potency, µM (series often up to 28.7 µM), actives largely listed as inhibitors. actives 5.9% (n = 310,000). P. falciparum luciferase growth in erythrocytes, 48 h; active = well fitted inhibition curve with a large enough effect; inconclusive = small, poorly fitted or top-dose-only effect, or another doubt; inactive = no such curve, though single readings can be large or run the other way
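Firefly luciferase activity from engineered P. falciparum reports growth; inhibitors lower the luminescent signal. Cultures contained 2% hematocrit erythrocytes at 0.1% final parasitemia.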
Shiga toxin inh = blocks Shiga toxin action in Vero cells | actives 9.2% (n = 290,000) | inhibition, % at 38.7 µM | Vero cells, Shiga toxin protein synthesis inhibition reporter; in the data active = inhibition mostly above about 28%, no sharp cut-off; inactive = mostly below about 43%
SARS PLP yeast = SARS-CoV PLP inhibition in yeast; AID 485353; S. cerevisiae expressing SARS-CoV PLpro, growth rescue; actives 0.19% (n = 330,000); Potency, µM (titrated, usually from 32.9 µM), most hits filed as activators; also: nearly all actives have a fitted effect of over 55% in size
NS1 inh = blocks influenza NS1 protein function | Potency, µM (highest dose often 46.1 µM) | actives 0.4% (n = 270,000) | AID 2326; also: actives are rising curves; nearly all actives have a fitted effect of over 50% in size
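Read-out: OD600 growth recovery of NS1-expressing budding yeast. Cells grown overnight at 30C in -URA glucose medium, washed, resuspended and diluted 1:100 in 2% galactose assay medium, pH 6.0. Same strain lacking NS1 served as positive control.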
A number is an active result. This is a sample that favours compounds with a hit; in the whole collection about 21% have one here. Unless noted, calls follow the shape of the full dose curve.

`CCCCNC(=S)Nc1ccc2nc3n(c(=O)c2c1)CCCCC3` gave Cycloheximide cs 22, Pf growth 96h inactive, Pf growth 48h inactive, Shiga toxin inh inactive, SARS PLP yeast inactive and NS1 inh inactive.
For O=C(CSc1nnc2ccccn12)Nc1ccc2c(c1)OCO2 the results were Cycloheximide cs 17.9, Pf growth 96h inactive, Pf growth 48h inactive, Shiga toxin inh inactive and SARS PLP yeast inactive.
`CSc1cccc(NC(=S)NC(=O)c2cccnc2)c1` gave Cycloheximide cs inactive, Pf growth 96h inconclusive, Pf growth 48h inactive, Shiga toxin inh inactive, SARS PLP yeast inactive and NS1 inh inactive.
For N=c1oc2ccc(Cl)cc2cc1C(=O)NC1CCCCCC1 the results were Cycloheximide cs inactive, Pf growth 96h inactive, Pf growth 48h inactive, Shiga toxin inh inactive, SARS PLP yeast inactive and NS1 inh inactive.
CCC(C(=O)NC1CC(C)(C)NC(C)(C)C1)c1ccccc1 (configuration not stated) was read as Cycloheximide cs inactive, Pf growth 96h inactive, Pf growth 48h inactive, SARS PLP yeast inactive and NS1 inh inactive.
CC(=O)c1c(C(C)=O)c(C)n(-c2ccc3ncccc3c2)c1C was read as Cycloheximide cs inactive, Pf growth 96h inactive, Pf growth 48h inactive, Shiga toxin inh inactive, SARS PLP yeast inactive and NS1 inh inactive.
For CCOc1ccccc1C(=O)NC1CCNCC1 the results were Cycloheximide cs inactive, Pf growth 96h 13µM, Pf growth 48h inactive, SARS PLP yeast inactive and NS1 inh inactive.
CN(CC(=O)Nc1cccc(F)c1)C(=O)CSc1ccccc1 was read as Pf growth 96h inactive, Pf growth 48h inconclusive and SARS PLP yeast inactive.
Screening O=C(CNC(=O)c1cccs1)c1ccc([N+](=O)[O-])cc1 returned Cycloheximide cs 23, Pf growth 96h inactive, Pf growth 48h inactive, Shiga toxin inh 92, SARS PLP yeast inactive and NS1 inh inactive.
Screening Cc1ccc(-c2noc(-c3ccccc3C(=O)N3CCCC3)n2)cc1 returned Cycloheximide cs 35.2, Pf growth 96h inactive, Pf growth 48h inactive, Shiga toxin inh 54.2, SARS PLP yeast inactive and NS1 inh inactive.
Screening O=C(Nc1cccc(C(F)(F)F)c1)Nc1cc(Cl)ccc1C(=O)O returned Cycloheximide cs inactive and Shiga toxin inh inactive.
Screening CSc1nc2n(n1)C(C)C1=C(CCCC1=O)N2 (configuration not stated) returned Cycloheximide cs inactive, Pf growth 96h 2.94µM, Pf growth 48h inactive, Shiga toxin inh inactive and SARS PLP yeast inactive.
O=C(Cn1cnc2ccccc21)c1ccc(Br)cc1 was read as Cycloheximide cs 22, Pf growth 96h inactive, Pf growth 48h inconclusive, Shiga toxin inh inactive, SARS PLP yeast inactive and NS1 inh inactive.
Cc1cc(C)n(CCC(=O)Nc2ccc(-c3ccno3)cc2)n1 was read as Cycloheximide cs inactive, Pf growth 96h inactive, Pf growth 48h inactive, Shiga toxin inh inactive, SARS PLP yeast inactive and NS1 inh inactive.
Screening COc1cccc(OC)c1C(=O)Nc1ccc(S(=O)(=O)N2CCCCC2)cc1 returned Cycloheximide cs inactive, Pf growth 96h 3.3µM, Pf growth 48h inactive, Shiga toxin inh inactive, SARS PLP yeast inactive and NS1 inh inactive.
Screening Cc1c(Cl)cccc1NC(=O)CCNC(=O)N1CC(=O)Nc2ccccc21 returned Cycloheximide cs inactive, Pf growth 96h inactive, Pf growth 48h inactive, Shiga toxin inh inactive, SARS PLP yeast inactive and NS1 inh inactive.
`O=C(CCCOc1ccc(Cl)cc1Cl)NCCc1nnc2ccccn12` gave Cycloheximide cs inactive, Pf growth 96h inconclusive, Pf growth 48h inactive, Shiga toxin inh 18.9, SARS PLP yeast inactive and NS1 inh inactive.
Screening O=C(NCc1ccc(Cl)cc1)C1CCN(c2nnc(N3CCCC3=O)s2)CC1 returned Cycloheximide cs inactive, Pf growth 96h inactive, Pf growth 48h inactive, Shiga toxin inh inactive, SARS PLP yeast inactive and NS1 inh inactive.
For Cc1ccc2c(c1)N(C(C)C(=O)NCc1cccs1)C(=O)CO2 (configuration not stated) the results were Cycloheximide cs inactive, Pf growth 96h inactive, Pf growth 48h inactive, Shiga toxin inh inactive and SARS PLP yeast inactive.
For CCc1ccc2c(c1)cc(CN(C(=S)Nc1cccc(C)c1)C1CC1)c1nnnn12 the results were Cycloheximide cs inactive, Pf growth 96h 2.3µM, Pf growth 48h inconclusive, Shiga toxin inh inactive, SARS PLP yeast inactive and NS1 inh inactive.
Screening O=C(OCC(=O)N1CCOCC1)c1ccccc1OCc1ccccc1 returned Pf growth 96h inactive, Pf growth 48h inactive and SARS PLP yeast inactive.
`Cn1c(=S)n(/N=C/c2cccs2)c2ccccc21` gave Cycloheximide cs 25, Pf growth 96h inactive, Pf growth 48h inactive, Shiga toxin inh 46, SARS PLP yeast inactive and NS1 inh inactive.
`Cc1ccc(CNC(=O)c2cc(=O)c3ccc(C)cc3o2)cc1` gave Cycloheximide cs inactive, Pf growth 96h inactive, Pf growth 48h inactive, Shiga toxin inh inactive, SARS PLP yeast inactive and NS1 inh inactive.
Screening CC(=O)c1cccc(NC(=O)C2CCCCC2)c1 returned Cycloheximide cs inactive, Pf growth 96h 1.47µM, Pf growth 48h inactive, Shiga toxin inh inactive, SARS PLP yeast inactive and NS1 inh inactive.
Screening Cc1ccc(S(=O)(=O)N2CCN(C(=O)CCc3c[nH]c4ccccc34)CC2)c(C)c1 returned Pf growth 96h 7.38µM, Pf growth 48h inconclusive and SARS PLP yeast inactive.
O=C(NCC1CCCO1)c1csc2c1CCCC2 (configuration not stated) was read as Cycloheximide cs 40, Pf growth 96h inconclusive, Pf growth 48h inactive, Shiga toxin inh inactive, SARS PLP yeast inactive and NS1 inh inactive.
For COc1cc(/C=N/NC(=O)c2sc(N)c(C#N)c2C)cc(Br)c1O the results were Cycloheximide cs inactive, Pf growth 96h inconclusive, Pf growth 48h inconclusive, Shiga toxin inh inactive, SARS PLP yeast inactive and NS1 inh inactive.
O=C(COC(=O)c1ccccc1-c1nc2ccccc2s1)Nc1ccccc1C(F)(F)F was read as Cycloheximide cs inactive, Pf growth 96h inconclusive, Pf growth 48h inactive, Shiga toxin inh inactive, SARS PLP yeast inactive and NS1 inh inactive.
Screening Cc1ccc2c(c1)N(C(=O)CCC(=O)N1CCC(C(N)=O)CC1)CCO2 returned Cycloheximide cs inactive, Pf growth 96h inactive, Pf growth 48h inactive, Shiga toxin inh inactive, SARS PLP yeast inactive and NS1 inh inactive.
CN(C)S(=O)(=O)c1cccc(C(=O)NCC(=O)NC2CCN(Cc3ccccc3)CC2)c1 was read as Cycloheximide cs inactive, Pf growth 96h inactive, Pf growth 48h inactive, Shiga toxin inh inactive, SARS PLP yeast inactive and NS1 inh inconclusive.
